TDP1 cell noCPT: qHTS for Inhibitors of human tyrosyl-DNA phosphodiesterase 1 (TDP1): qHTS in cells in absence of CPT | DT40 Tdp1-/- hTDP1 cells, no CPT, ATP luminescence, 48 h | Potency, µM (top dose mostly 46.2 µM), usual class: inhibitors | hit rate 15% among 420,000 | AID 686978, 2013; also: nearly all actives have a fitted effect of over 55% in size
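Stably hTDP1-transfected Tdp1-null chicken DT40 cells were treated with library compounds minus camptothecin and grown for at least 48 hr at 37 °C, after which cellular ATP was quantified by luminescence.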
12-LOX inh: Primary qHTS assay for inhibitors of human arachidonate 12S-lipoxygenase (ALOX12): Round 2; Potency, µM (doses to about 108 µM), hits mostly inhibitors; AID 1671190, 2021; Polyunsaturated fatty acid lipoxygenase ALOX12 (Homo sapiens), P18054; purified 12hLO, xylenol orange hydroperoxide absorbance; hit rate 1.1% among 580,000
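Purified human 12hLO at 150 nM in 25 mM Hepes, 0.01% Triton X-100, pH 7.0, preincubated 15 min at room temperature with compound. Reaction started with 40 uM arachidonic acid, 30 min at room temperature. Hydroperoxide measured by Fe-xylenol orange, 573/405 nm absorbance ratio.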
Gal4-VP16 FLuc: VP16 counterscreen qHTS for inhibitors of ROR gamma transcriptional activity; Drosophila S2 Gal4-VP16 UAS-luciferase, luminescence, 20 h; Potency, µM (top dose mostly 53.6 µM), hits mostly inhibitors; hit rate 3.5% among 310,000;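 also: Gal4-VP16 expression switched on by copper sulfate through the metallothionein promoter; nearly all actives have a fitted effect of over 50% in size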
ELG1 repair inh: qHTS screen for small molecules that inhibit ELG1-dependent DNA repair in human embryonic kidney (HEK293T) cells expressing luciferase-tagged ELG1. HEK293T ELG1-luciferase reporter, luminescence, 16 h; DNA damage induced by 5-fluorouridine. Potency, µM (highest dose often 46.1 µM), most hits filed as inhibitors. hit rate 2.3% among 330,000. AID 504467, 2011; also: nearly all actives have a fitted effect of over 55% in size
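In this reporter screen, reduction of luminescence relative to DMSO vehicle indicated activity. Compounds and 5-fluorouridine were added together to 2,000 cells per well, incubated for 16 hr at 37 °C, then developed with ONE-Glo.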
RORg inh: qHTS for inhibitors of ROR gamma transcriptional activity; hit rate 5.4% among 310,000; Nuclear receptor ROR-gamma (Mus musculus), P51450; AID 2551, 2010; Drosophila S2 Gal4-RORgamma UAS-luciferase reporter, 20 h; Potency, µM (top dose mostly 53.6 µM), hits mostly inhibitors; also: nearly all actives have a fitted effect of over 60% in size
Target sequence (P51450 whole entry, looked up, the tested form may be a part): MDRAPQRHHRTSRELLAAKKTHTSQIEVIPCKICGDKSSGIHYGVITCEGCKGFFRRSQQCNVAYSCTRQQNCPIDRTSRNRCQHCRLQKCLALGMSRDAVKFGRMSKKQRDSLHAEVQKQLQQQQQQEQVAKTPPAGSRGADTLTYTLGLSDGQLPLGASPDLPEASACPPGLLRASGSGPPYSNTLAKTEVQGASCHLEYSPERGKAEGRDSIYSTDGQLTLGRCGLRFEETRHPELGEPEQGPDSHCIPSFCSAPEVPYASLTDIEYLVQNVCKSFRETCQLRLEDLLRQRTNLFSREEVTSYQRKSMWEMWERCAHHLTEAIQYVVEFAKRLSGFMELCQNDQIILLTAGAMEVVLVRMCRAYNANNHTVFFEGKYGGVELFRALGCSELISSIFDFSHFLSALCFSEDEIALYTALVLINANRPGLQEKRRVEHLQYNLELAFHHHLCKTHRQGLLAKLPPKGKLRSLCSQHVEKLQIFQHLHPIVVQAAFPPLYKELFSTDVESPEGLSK
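Drosophila S2 cells stably expressing Gal4-DBD/mouse RORγ fusion under metallothionein promoter plus UAS-luciferase; compound 1 h, then 700 uM CuSO4 induction for 20 h at ambient temperature; inhibition read as reduced luminescence.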
DT40 TDP1 CPT: qHTS for Inhibitors of human tyrosyl-DNA phosphodiesterase 1 (TDP1): qHTS in cells in presence of CPT. AID 686979, 2013. Potency, µM (series often up to 46.2 µM), actives largely listed as inhibitors. hit rate 12% among 420,000. chicken DT40 Tdp1-/-;hTDP1 cells + 20 nM CPT, ATP luminescence, 48 h; also: nearly all actives have a fitted effect of over 55% in size
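Chicken DT40 Tdp1-/- cells complemented with human TDP1, 400 cells/well, exposed to compounds plus 20 nM camptothecin for at least 48 h at 37 C; viability read as ATP content by CellTiter-Glo luminescence.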
Numbers stand for hits. Rows were chosen to be rich in hits. Some 15% of all compounds tested hit in one or more screens of this group. Calls follow the shape of the dose curve; as a rule, active = well fitted curve in the direction sought with a large enough effect; inconclusive = small, poorly fitted or top-dose-only effect, or another doubt; inactive = no such curve, though single readings can be large; an effect the other way counts as inactive or inconclusive.

Results for CC(=O)Nc1nc(=S)ss1 ?
TDP1 cell noCPT: inactive; 12-LOX inh: inconclusive; Gal4-VP16 FLuc: inactive; ELG1 repair inh: inactive; RORg inh: inactive; DT40 TDP1 CPT: inactive

What do the screens show for `O=[N+]([O-])c1ccc(Cl)c(CN2CCCCCC2)c1`?
TDP1 cell noCPT: inactive; 12-LOX inh: 0.56µM; Gal4-VP16 FLuc: inactive; ELG1 repair inh: inactive; RORg inh: inconclusive; DT40 TDP1 CPT: inactive

What do the screens show for `C[C@]12c3[nH]c4ccc(Cl)cc4c3CCN1C(=O)[C@@H](CC(=O)NCCC1=CCCCC1)C[C@@H]2C(=O)N1CCOCC1`?
TDP1 cell noCPT: 16µM; 12-LOX inh: inactive; ELG1 repair inh: inconclusive; DT40 TDP1 CPT: 12µM

How did O=C(CSc1nnnn1C1CCCCC1)N1c2ccccc2Sc2ccccc21 do in these assays?
TDP1 cell noCPT: 21µM; 12-LOX inh: inactive; Gal4-VP16 FLuc: inactive; ELG1 repair inh: inactive; RORg inh: inactive; DT40 TDP1 CPT: inconclusive

Results for CCc1ccc(-c2csc(NC(=O)c3ccc4c(c3)NC(=O)C(C)S4)n2)cc1 (stereo not drawn) ?
12-LOX inh: inactive

What do the screens show for `O=C(Nc1ccc(F)cc1F)c1ccc2c(Cl)c3c(nc2c1)CCCC3`?
12-LOX inh: inactive

How did CCN(Cc1ccccc1)C(c1ccncc1)c1nnnn1C(C)(C)C (stereo not drawn) do in these assays?
TDP1 cell noCPT: inconclusive; 12-LOX inh: inactive; Gal4-VP16 FLuc: inactive; ELG1 repair inh: inactive; RORg inh: inactive; DT40 TDP1 CPT: inconclusive

What do the screens show for `Cc1cc(C(=O)Nc2cccc(-c3ccc(N4CCOCC4)nn3)c2)ccc1[N+](=O)[O-]`?
TDP1 cell noCPT: 26µM; 12-LOX inh: inactive; ELG1 repair inh: inconclusive; DT40 TDP1 CPT: inconclusive

Results for Cc1ccc(/C=C2\S/C(=N/S(=O)(=O)c3cccs3)NC2=O)cc1 ?
TDP1 cell noCPT: inactive; 12-LOX inh: 28µM; Gal4-VP16 FLuc: inactive; ELG1 repair inh: inactive; RORg inh: inactive; DT40 TDP1 CPT: inactive

Results for O=c1c2c([N+](=O)[O-])cc([N+](=O)[O-])cc2nc2ccccn12 ?
TDP1 cell noCPT: inconclusive; 12-LOX inh: inconclusive; Gal4-VP16 FLuc: inactive; ELG1 repair inh: inactive; RORg inh: inactive; DT40 TDP1 CPT: inconclusive

How did Cc1ccccc1-c1noc(-c2ccc(NCc3cccnc3)c([N+](=O)[O-])c2)n1 do in these assays?
TDP1 cell noCPT: 2.31µM; 12-LOX inh: inactive; DT40 TDP1 CPT: 4.11µM

What do the screens show for `COc1ccccc1/C=C/C=N/n1c(-c2ccncc2)n[nH]c1=S`?
TDP1 cell noCPT: inactive; 12-LOX inh: inconclusive; Gal4-VP16 FLuc: inconclusive; ELG1 repair inh: inactive; RORg inh: inconclusive; DT40 TDP1 CPT: inactive

What do the screens show for `COCC(=O)OCC(=O)Nc1ccccc1-c1ccccc1`?
TDP1 cell noCPT: inactive; 12-LOX inh: inactive; Gal4-VP16 FLuc: inactive; ELG1 repair inh: inactive; RORg inh: inactive; DT40 TDP1 CPT: inactive

What do the screens show for `COc1ccc(NC(=O)COC(=O)c2ccc(S(=O)(=O)N(C)c3ccccc3OC)cc2)cc1`?
TDP1 cell noCPT: inactive; 12-LOX inh: inactive; DT40 TDP1 CPT: inactive

What do the screens show for `COc1ccc(CNC(=O)Cn2nc(C)c3c(C)n(-c4ccc(C)cc4)nc3c2=O)cc1OC`?
TDP1 cell noCPT: inactive; 12-LOX inh: inactive; Gal4-VP16 FLuc: inactive; ELG1 repair inh: 21µM; RORg inh: inactive; DT40 TDP1 CPT: inactive

How did Cc1ccc(C(=O)NCCC(=O)N2CCCC2)cc1C do in these assays?
12-LOX inh: inactive

Results for CCOc1ccc(OCC)c(NC(=O)CSc2nc3c(c(=O)n(C)c(=O)n3C)n2C(C)C)c1 ?
TDP1 cell noCPT: 21µM; 12-LOX inh: inactive; Gal4-VP16 FLuc: inactive; ELG1 repair inh: 12µM; RORg inh: inactive; DT40 TDP1 CPT: 16µM

Results for Cn1c(/C=N/O)nc2ccccc21 ?
TDP1 cell noCPT: inactive; 12-LOX inh: inactive; Gal4-VP16 FLuc: inactive; ELG1 repair inh: inactive; RORg inh: inactive; DT40 TDP1 CPT: inactive

How did CCc1cc(-c2nnn(CCC3COCCO3)c2C(C)(C)O)ccc1-c1cn(CCc2c[nH]c3ccccc23)nn1 (stereo not drawn) do in these assays?
TDP1 cell noCPT: 11.6µM; 12-LOX inh: inactive; DT40 TDP1 CPT: 20.6µM

What do the screens show for `COc1ccc(/C=N/Nc2nc(C)c([N+](=O)[O-])c(N(C)c3ccccc3)n2)cc1OC`?
TDP1 cell noCPT: inactive; 12-LOX inh: inactive; Gal4-VP16 FLuc: inactive; ELG1 repair inh: inactive; RORg inh: inactive; DT40 TDP1 CPT: inactive
